Screens deposited in PubChem by National Center for Advancing Translational Sciences (NCATS).
Rows were chosen to be rich in hits. Some 2.8% of all compounds tested hit in one or more screens of this group.
IP6K1 inhibitor: inhibitors of human IP6K1; IP6K1 kinase, ADP-Glo luminescence, 2 h; stronger effect = lower value; activity change, % (series mostly up to about 58 µM); 140,000 tested, 0.81% active; AID 1645851; in the data active means activity change below about -25%
Target sequence (Q92551 whole entry, looked up): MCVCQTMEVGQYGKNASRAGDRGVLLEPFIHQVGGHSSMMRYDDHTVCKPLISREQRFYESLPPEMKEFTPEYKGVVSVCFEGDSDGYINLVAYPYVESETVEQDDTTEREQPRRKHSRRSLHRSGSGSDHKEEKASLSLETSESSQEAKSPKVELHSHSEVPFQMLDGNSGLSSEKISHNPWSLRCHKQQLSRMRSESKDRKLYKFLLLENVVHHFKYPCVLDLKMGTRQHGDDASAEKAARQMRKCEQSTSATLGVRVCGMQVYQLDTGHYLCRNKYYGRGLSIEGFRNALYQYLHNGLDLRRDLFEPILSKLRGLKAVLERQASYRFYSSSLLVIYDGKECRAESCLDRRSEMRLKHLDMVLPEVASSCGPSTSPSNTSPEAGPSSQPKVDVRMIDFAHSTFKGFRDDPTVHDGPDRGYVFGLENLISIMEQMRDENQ
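ADP-Glo luminescence measures ADP made by human IP6K1 during a 2 h RT reaction with ATP/IP6 (mix at 1.3 mM/130 uM); top library doses 57.5 and 19.1 uM final.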
SNCA viab count: counter-screen for SNCA expression inhibitors: cell viability | 150,000 tested, 0.12% active | AID 1671193 | Potency, µM (series often up to 57.1 µM), hits mostly cytotoxic | HEK-293-SNCA-luc viability, GF-AFC fluorescence, 24 h; further: nearly all actives have a fitted effect of over 30% in size
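Cytotoxicity counterscreen: after 24 h compound treatment of genome-edited SNCA-luciferase HEK-293 cells, live-cell protease substrate GF-AFC read by fluorescence after 30 min; activity scaled between DMSO (0%) and medium-only (-100%), curves Hill-fitted.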
KDM5B inh: inhibitors of human KDM5B histone demethylase | 220,000 tested, 2.6% active | KDM5B demethylase, FDH-coupled NADH fluorescence (FDH is formaldehyde dehydrogenase) | Q9UGL1 | Potency, µM (top dose mostly 57.7 µM), hits mostly inhibitors; further: nearly all actives have a fitted effect of over 70% in size
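Inhibition is measured as reduced NADH fluorescence generation from FDH coupling to formaldehyde release. Truncated KDM5BΔAP at 200 nM final acts on H3K4me3 peptide (12.5 µM in substrate mix) in pH 7.5 HEPES buffer with Tween-20, 30 min, room temperature.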
SNCA expr inh: reduces expression of the alpha-synuclein gene | HEK-293 SNCA-luciferase knock-in, luminescence, 24 h | Potency, µM (titrated, usually from 57.2 µM), actives largely listed as inhibitors | 140,000 tested, 0.17% active; further: nearly all actives have a fitted effect of over 45% in size
Large screens that a line does not name were inactive. Unless noted, the call rests on the fitted dose curve; in most records, active means well fitted curve in the direction sought with a large enough effect; inconclusive means small, poorly fitted or top-dose-only effect, or another doubt; inactive means no such curve, though single readings can be large; an effect the other way counts as inactive or inconclusive.

Cc1ccc(-c2ccc3nnc(CNC(=O)c4ccccc4C)n3n2)cc1C	KDM5B inh 28µM
O=C(NCc1ccnc2[nH]ccc12)c1cccc2[nH]ccc12	KDM5B inh inconclusive
CCC(=O)N1Cc2ccccc2CC2(CCCCN2CC)C1 (stereo unspecified)	KDM5B inh 100µM
O=C1CCN(C(=O)c2ccsc2)CCCC(C(=O)N2CCN(c3ccccn3)CC2)CCN1 (stereo unspecified)	KDM5B inh 20µM
Nc1cc(N2CC[C@@H](N3CCN(CCc4ccccc4)CC3)[C@H](O)C2)nc(N)n1	KDM5B inh 4.5µM
CC(=O)NC1(C)CCN(Cc2ccc(-c3ccc(N4CCOCC4)cc3)cc2)C1 (stereo unspecified)	KDM5B inh 28µM
Cc1noc(C)c1-c1cnc2[nH]cc(CC(=O)NCc3cccnc3)c2c1	KDM5B inh 35µM
COCCNc1ncc(-c2ccc([S+](C)(=O)[O-])cc2)c2c1OCC2	KDM5B inh 31.6µM
C[S+](=O)([O-])N1CCC(Cn2ccc3c(N4CCOCC4)nc(-c4cccc5[nH]ncc45)cc32)CC1	KDM5B inh 13µM
CCNC(=O)C1CCCN(S(=O)(=O)c2c(C)nn(CC(=O)N3CCc4ccccc43)c2C)C1 (stereo unspecified)	none (no result: IP6K1 inhibitor, SNCA viab count, SNCA expr inh)
CC1(C(=O)NCCN2CCOCC2)CCCc2cnc(NCc3ccccc3)nc21 (stereo unspecified)	KDM5B inh 35.5µM
Cc1ccc2[nH]c(=O)c(CCC(=O)O)cc2c1	KDM5B inh inconclusive
COc1ccc(Nc2cc3c(cn2)CN(CCc2ccccc2)CCN3)cc1OC	SNCA viab count inconclusive, KDM5B inh inconclusive
CC1(C)CC(=O)C2=C(C1)OC(N)=C(C#N)C2c1ccc(-c2ccc(Br)cc2)o1 (stereo unspecified)	none (no result: IP6K1 inhibitor, SNCA viab count, SNCA expr inh)
CN(C)C(=O)c1cc(-c2ccc(S(C)(=O)=O)cc2)c2cnn(C)c2n1	KDM5B inh 79µM
CC(=O)Nc1ccc(CN2CCCC3(COc4ccccc4C(=O)N3)C2)cc1 (stereo unspecified)	KDM5B inh inconclusive
Oc1ccccc1CN1CCNc2cc(-c3ccccc3)ncc2C1	SNCA viab count inconclusive, KDM5B inh inconclusive
CCc1ccc(CNC(=O)c2cc3ccccn3n2)cc1	KDM5B inh inconclusive
CSc1ccc(Cl)c(C(=O)Nc2c(C)cc(C)cc2Cl)c1	none (no result: IP6K1 inhibitor, SNCA viab count, SNCA expr inh)
CC(=O)Nc1ccc(NC(=O)C2c3ccccc3C(=O)N(C3CCCC3)C23CCCC3)cc1 (stereo unspecified)	KDM5B inh inconclusive
CNc1cc(C)nc(N2C[C@H]3CN(C(=O)N(C)C)C[C@@]3(C(=O)O)C2)n1	KDM5B inh 22µM
c1ccc(CCNc2ncncc2-c2nc(-c3ccccc3)no2)cc1	KDM5B inh 35µM
O=C1CCCN1CCCN1C(=O)[C@H]2CN(Cc3ccc(Br)cc3)C[C@H]2C1=O	none
CC(C)c1ccccc1NC(=O)C(Sc1ccccc1)c1ccccc1 (stereo unspecified)	none (no result: IP6K1 inhibitor, SNCA viab count, SNCA expr inh)
CCN1CC2(CCN(C(=O)c3cccc(Cn4cccn4)c3)CC2)OC1=O	none
COc1ccc(-c2cc(C(=O)NCC3CC3)c3c(C4CCCN4)noc3n2)cc1 (stereo unspecified)	KDM5B inh inconclusive
O=C(c1ccoc1)N1CCN2CCS(=O)(=O)N(C3CC3)C(=O)C2C1 (stereo unspecified)	none
Cc1c(-c2ccc(F)cc2)[nH]c2ccc(CNC(=O)[C@@H]3CCCO3)cc12	KDM5B inh 28µM
CCOc1ccc(C2Cn3nnc(-c4nc(-c5cccc(Cl)c5)no4)c3CO2)cc1 (stereo unspecified)	none
COc1ccc(-c2cc3c(cn2)CN(Cc2ccccc2)CCN3)cc1OC	KDM5B inh 32µM
O=C(NC1CC1)c1cc(C2CC2)nc2onc(C3CCCNC3)c12 (stereo unspecified)	KDM5B inh inconclusive
CC(C)[C@@H]1CN(S(=O)(=O)c2cccc(C#N)c2)C[C@H]1NS(C)(=O)=O	none
Cc1ccc(CNc2ccc(C(N)=O)cn2)cc1	none (no result: IP6K1 inhibitor, SNCA viab count, SNCA expr inh)
Cc1ccccc1-c1nccc2c(=O)cc(-c3cccnc3)oc12	KDM5B inh 40µM
Cc1[nH]cnc1CN1CCNc2cc(-c3ccccc3)ncc2C1	KDM5B inh 31.6µM, SNCA expr inh inconclusive
COc1ccc(-c2noc(-c3cccn3CC(=O)Nc3ccc(F)cc3)n2)cc1F	none
COc1ccc(C(=O)N[C@@H]2CN(C(=O)NC3CCCCC3)CCC[C@H]2O)cc1	none
COc1ccc(-c2nc(C(=O)Nc3cccc(C(C)=O)c3)nn2-c2ccc(Cl)cc2)cc1	none
O=C(c1cccc2[nH]ccc12)N1CCC(Cc2nncn2Cc2ccccc2)C1 (stereo unspecified)	KDM5B inh inconclusive
Cn1cc(C(=O)N2CCC3(CC2)CN(c2ncccn2)CC3CO)cn1 (stereo unspecified)	KDM5B inh 25.1µM
CN1CCC(NC(=O)C2(C)CCCc3cnc(NCc4ccccc4)nc32)CC1 (stereo unspecified)	KDM5B inh 22.4µM
Cn1nc(-c2nncn2-c2ccccc2)c2c1CCN(C(=O)c1ccncc1)C2	KDM5B inh inconclusive
COCCCNc1ncnc2c1CN(C1CCCNC1)C(=O)CN2C (stereo unspecified)	KDM5B inh inconclusive
COCC1CN(C2CCC2)CC12CCN(C(=O)COc1ccccc1)CC2 (stereo unspecified)	KDM5B inh inconclusive
COc1cc(C(=O)OCC(=O)NC(N)=O)cc(OC)c1OC	none (no result: IP6K1 inhibitor, SNCA viab count, SNCA expr inh)
O=C(Nc1cccc(C(F)(F)F)c1)c1nc2c(o1)CCN(Cc1ccc(F)cc1)CC2	KDM5B inh 40µM
O=C1c2cc(N3CCOCC3)nc(-c3ccc(CO)cc3)c2CN1Cc1ccccc1	none
CN(C)C[C@@H]1CN(C)C[C@H]1NS(=O)(=O)c1ccc(C(F)(F)F)cc1	none
CCCc1nc(CC)n2cc[nH]c(=O)c12	none
CC(Cn1cncn1)Nc1ccc(-c2nc(Cc3ccc(F)cc3)no2)cn1 (stereo unspecified)	KDM5B inh 25.1µM
CN(C)C(=O)c1ccc2c(c1)N(C)C(CC(=O)NCC(C)(C)O)CO2 (stereo unspecified)	SNCA expr inh inconclusive
CC1CCCN(C(=O)CSc2nc(-c3ccco3)cc(C(F)(F)F)n2)C1 (stereo unspecified)	none (no result: IP6K1 inhibitor, SNCA viab count, SNCA expr inh)
Cc1ccccc1C(=O)N1CCc2nc3cc[nH]n3c(=O)c2C1	KDM5B inh 28µM
COc1ccc(-c2nccc3c(=O)cc(N4CCOCC4)oc23)cn1	KDM5B inh 35.5µM
Cc1cccc(C(=O)NC(NC(=O)c2cccc(C)c2)c2ccccc2)c1	none (no result: IP6K1 inhibitor, SNCA viab count, SNCA expr inh)
CCc1cc(=O)n(CC(=O)Nc2ccc(C)c(F)c2)c(N2CCOCC2)n1	none
O=C(c1nc(-c2cccc(C(F)(F)F)c2)c2cnccn12)N1CCCC1	KDM5B inh 32µM
O=C1NC2(CCN(Cc3ccc(C(F)(F)F)cc3)C2)OCc2ccccc21 (stereo unspecified)	none
O=C(Nc1ccc2ncnc(N3CCCCC3)c2c1)c1ccsc1	SNCA viab count inconclusive
Cc1ccc(-c2nc3cnccn3c2NCCC(=O)N2CCCCC2)cc1	SNCA viab count inconclusive, KDM5B inh 32µM
Cn1ccc(NC(=O)C2(C)CCc3cnc(NCc4ccccc4)nc32)n1 (stereo unspecified)	KDM5B inh 35.5µM
COc1cc(F)ccc1-c1cc2c(nc1OC)nc(CC1CC1)n2C	KDM5B inh 35.5µM
